Assay outcomes (PubChem)
Anthrax LT inh – qHTS Assay for Anthrax Lethal Toxin Internalization. Cells, anthrax lethal toxin internalization, FRET ratio (460/530). Potency, µM (titrated, usually from 40 µM), usual class: inhibitors. hit rate 0.67% among 70,000; note: nearly all actives have a fitted effect of over 50% in size
SmPrx2 inh – Schistosoma Mansoni Peroxiredoxins (Prx2). Schistosoma mansoni peroxiredoxin 2 (Prx2). S. mansoni Prx2 activity coupled to TGR/GSH (TGR is thioredoxin glutathione reductase), NADPH fluorescence loss, qHTS. Potency, µM. hit rate 0.07% among 65,000
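Activity is read as the drop in NADPH fluorescence (365/450 nm), recorded every 30 sec for 8 min after H2O2 addition. Prx2 is coupled to TGR-driven NADPH oxidation through glutathione, in phosphate buffer pH 7.4.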
AmpC nodet inh – Promiscuous and Specific Inhibitors of AmpC Beta-Lactamase (assay without detergent) | P00811 | AmpC nitrocefin hydrolysis, absorbance 480 nm, no detergent | Potency, µM (titrated, usually from 28.7 µM) | hit rate 1.8% among 71,000
Target sequence (P00811 whole entry, looked up): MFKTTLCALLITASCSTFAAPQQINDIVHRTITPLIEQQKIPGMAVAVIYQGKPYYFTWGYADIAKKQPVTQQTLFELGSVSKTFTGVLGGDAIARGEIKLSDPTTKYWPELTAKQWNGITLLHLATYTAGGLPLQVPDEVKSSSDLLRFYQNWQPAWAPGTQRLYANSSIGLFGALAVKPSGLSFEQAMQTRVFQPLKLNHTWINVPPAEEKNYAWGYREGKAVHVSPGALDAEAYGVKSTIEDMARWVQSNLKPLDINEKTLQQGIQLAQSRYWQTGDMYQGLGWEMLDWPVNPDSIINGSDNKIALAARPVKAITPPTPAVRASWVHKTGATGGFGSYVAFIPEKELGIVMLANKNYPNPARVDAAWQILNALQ
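AmpC in 20 mM phosphate buffer pH 7.0 was preincubated 15 min at room temperature with compounds. Nitrocefin (800 uM stock) was then added and hydrolysis followed at 480 nm every 20 s for 4 min.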
AmpC det inh – Promiscuous and Specific Inhibitors of AmpC Beta-Lactamase (assay with detergent); purified AmpC, nitrocefin hydrolysis with detergent; P00811; Potency, µM (doses to about 28.7 µM); AID 584, 2007; hit rate 0.09% among 71,000; active = well fitted curve in the direction sought with a large enough effect; inconclusive = small, poorly fitted or top-dose-only effect
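E. coli AmpC (5.3 nM) in 20 mM phosphate pH 7.0 with 0.01% Triton X-100, preincubated 15 min RT with compound; nitrocefin (2 uL of 800 uM stock) hydrolysis followed by 480 nm absorbance every 20 s over 4 min.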
Of the large screens only hits and unclear results are named; the others gave an inactive call; [ ] = another dose, or the depositor's remark. Hits are enriched below; roughly 2.6% of the tested compounds scored in any of these assays. Unless noted, calls come from the whole dose curve.

Cn1c(=O)oc2cc(S(=O)(=O)N3CCC(C(=O)NCc4cccs4)CC3)ccc21	AmpC nodet inh 3.16µM[single pt active]
Cc1nn2cc(-c3ccc(-c4ccccc4)cc3)nc2s1	AmpC nodet inh 12.6µM
COc1ccc(CNc2oc(-c3ccccc3)nc2C#N)cc1	AmpC nodet inh 4µM[single pt active]
CN(C(=O)c1ccc2c(=O)n3c(nc2c1)CCCCC3)c1ccccc1	none
O=C(Cc1ccc2c(c1)OCCO2)c1c(O)cc(O)cc1O	AmpC nodet inh 10µM
COc1ccc(OC2C=CC(c3ccccc3)OC2CO)cc1 (centres undefined)	none (no result: SmPrx2 inh, AmpC nodet inh, AmpC det inh)
Cc1cc(C(=O)N[C@@H](c2ccccc2)[C@]2(C)C[C@H]2[C@@H](C)C(=O)Nc2ccc3ccccc3c2)n(C)n1	none
Cc1noc(C)c1-c1ccc2ncnc(N3CCN(C)CC3)c2c1	none
C#C[C@@]1(O)CC[C@@H]2[C@@H]3CCC4=C(CCC(=O)C4)[C@H]3CC[C@]21C	none
C=CCn1c(COc2ccc(CC)cc2)nnc1SC/C(O)=C(\C#N)c1nc2ccccc2[nH]1	AmpC nodet inh 1.26µM
O=c1c(-c2ccc(F)cc2)nc2cnc(Nc3ccccc3)nc2n1Cc1cccs1	Anthrax LT inh inconclusive
COc1ccc(Cn2c(=O)[nH]c3cc(C(=O)NCCCN4CCCCC4)ccc3c2=O)cc1	none
CN(C)S(=O)(=O)c1ccc(Oc2ccccc2)cc1	none (no result: Anthrax LT inh)
CC(C)(C)c1ccccc1OCC(=O)Nc1ncn[nH]1	Anthrax LT inh inconclusive
N#Cc1nc(-c2ccccc2F)oc1NC1CCCCC1	Anthrax LT inh inconclusive, AmpC nodet inh 3.98µM[single pt active]
CN1CCN(C(=O)C2CCN(S(=O)(=O)c3ccc4c(c3)oc(=O)n4C)CC2)CC1	AmpC nodet inh 3.98µM[single pt active]
CNC[C@@H](SC)c1ccc(O)c(O)c1	none
CCOC(=O)C1=C(N)Oc2ccc(Br)cc2[C@@H]1[C@@H](C#N)C(=O)OCC	Anthrax LT inh inconclusive, SmPrx2 inh 39
Cn1c(=O)oc2cc(S(=O)(=O)N3CCCC(C(=O)NCCN4CCOCC4)C3)ccc21 (centres undefined)	AmpC nodet inh 3.98µM[single pt active]
CCOC(=O)N1CCN(c2c(NCc3ccccc3OC)c(=O)c2=O)CC1	Anthrax LT inh inconclusive, AmpC nodet inh 4µM[single pt active]
COc1cccc(Nc2ncc3nc(-c4ccc(F)cc4)c(=O)n(CCC#N)c3n2)c1	Anthrax LT inh inconclusive
Cc1cc(C)n(-c2ccc(C(=O)OCC(=O)NCc3ccco3)cc2)n1	none
Cn1c(=O)c2c(nc(Cc3ccccc3)n2CC(=O)O)n(C)c1=O	none
CCn1c(=O)c2cc(C(=O)Nc3cc(C)on3)sc2c2ccccc21	AmpC nodet inh 3.98µM[single pt active]
Cc1ccc(S(=O)(=O)C2(C(=O)NCc3ccc4c(c3)OCO4)CC2)cc1	AmpC nodet inh 4µM[single pt active]
COC(=O)c1ccccc1NC(=O)N1CCN(C/C=C/c2ccccc2)CC1	none
CCOC(=O)C1=C(C)N=c2s/c(=C\c3cccn3C)c(=O)n2C1c1cccc(OC)c1OC (centres undefined)	Anthrax LT inh inconclusive (no result: SmPrx2 inh)
COc1cc(S(C)=O)ccc1-c1nc2ncccc2[nH]1 (centres undefined)	none
COc1ccc(C2=NOC(C(=O)Nc3cc(C)nn3-c3ccccc3)C2)cc1OC (centres undefined)	AmpC nodet inh 3.98µM[single pt active]
Cn1c(=O)oc2cc(S(=O)(=O)N3CCC(C(=O)N4CCN(c5ccccc5)CC4)CC3)ccc21	none
O=C(Nc1ccc(F)cc1F)N1CCN(C/C=C/c2ccccc2)CC1	AmpC nodet inh 3.98µM[single pt active]
CS(=O)(=O)Nc1c(O)ccc2c1CCC[C@H]2C1=NCCN1	none
CN(C)CCNc1oc(-c2ccccc2F)nc1C#N	AmpC nodet inh 3.98µM[single pt active]
Cc1oc(C)c2c(=O)ccc3c(c12)OC(N)=C(C#N)C3c1ccccc1 (centres undefined)	none
CC(=O)Nc1ccc(C2NC(C(=O)O)CCC2C)cc1 (centres undefined)	none (no result: SmPrx2 inh, AmpC nodet inh, AmpC det inh)
CN(C)S(=O)(=O)c1ccc(-c2ccccc2)cc1	Anthrax LT inh 7.9µM (no result: SmPrx2 inh)
COc1ccc(-n2c(=O)c(-c3cccs3)nc3cnc(N4CCN(C)CC4)nc32)cc1	Anthrax LT inh inconclusive
CCOC(=O)N1CCN(C(=O)c2ccccc2-c2ccccc2)CC1	Anthrax LT inh inconclusive
N#Cc1nc(-c2ccccc2F)oc1NCc1cccc2c1OCO2	none
CS(=O)(=O)Nc1cccc(-c2nc(NCCN3CCOCC3)c3ccccc3n2)c1	Anthrax LT inh inconclusive
COc1ccc(CCNc2ncnc3c2oc2ccccc23)cc1OC	Anthrax LT inh inconclusive
CN(CC(=O)Nc1ccc(Cl)cc1)S(=O)(=O)c1cccc2cccnc12	Anthrax LT inh 7.9µM
CSc1ccc(C2C(C#N)=C(N)Oc3c2ccc(=O)c2c(C)oc(C)c32)cc1 (centres undefined)	AmpC nodet inh 10µM
CCn1c2ccccc2c2nnc(SCC(=O)Nc3cc(C)on3)nc21	none
Cn1ncc2c(Cl)ncnc21	none
COc1ccc(OC)c(NC(=O)Nc2nnc(N3CCC(C)CC3)s2)c1	Anthrax LT inh inconclusive, AmpC nodet inh 4µM[single pt active]
Cn1nc(C(=O)NCCN2CCOCC2)c2ccccc2c1=O	none
C=CCOC(=O)C(C(=O)CC)C(NC(=O)OC)c1ccc(F)cc1 (centres undefined)	none (no result: SmPrx2 inh, AmpC nodet inh, AmpC det inh)
COc1ccc(CCNc2oc(-c3ccc(C)cc3)nc2C#N)cc1OC	AmpC nodet inh 4µM[single pt active]
CN1CCN(C2=C(Cl)C(=O)N(c3ccc(Cl)c(Cl)c3)C2=O)CC1	Anthrax LT inh 7.94µM (no result: SmPrx2 inh)
Cn1c(=O)oc2cc(S(=O)(=O)N3CCCC(C(=O)N4CCn5c4nc4ccccc45)C3)ccc21 (centres undefined)	AmpC nodet inh 3.98µM[single pt active]
Cn1c(=O)oc2cc(S(=O)(=O)N3CCCC(C(=O)N4CCc5ccccc5C4)C3)ccc21 (centres undefined)	Anthrax LT inh inconclusive
CCOC(=O)CCc1c(C)c2ccc(OCc3nn[nH]n3)cc2oc1=O	Anthrax LT inh inconclusive
O=C(NCCC1=CCCCC1)c1ccc2c(=O)n3c(nc2c1)CCCCC3	Anthrax LT inh 12.6µM
CCn1c(=O)c2cc(C(=O)NCc3cccs3)sc2c2ccccc21	AmpC nodet inh 3.98µM[single pt active]
CCOC(=O)N1CCN(c2c(-c3ccc(C)c(C)c3)c(=O)c2=O)CC1	none
CCOC(=O)N1CCN(C(=O)c2cnn3ccccc23)CC1	AmpC nodet inh 4µM[single pt active]
CN(CC(=O)NC1CCCCCCC1)S(=O)(=O)c1cccc2cccnc12	AmpC nodet inh 4µM[single pt active]
COc1cc(COc2cc(N)c(Cl)cc2C(=O)CCC2CCN(CCNS(C)(=O)=O)CC2)cc(OC)c1	Anthrax LT inh inconclusive
O=C(O)c1cc(N=Nc2ccc([N+](=O)[O-])cc2)ccc1O	Anthrax LT inh inconclusive
CN(C)CC(C(=O)c1ccccc1)c1ccccc1 (centres undefined)	Anthrax LT inh 10µM
CCOC(=O)C1=C(C)N=c2s/c(=C/c3ccco3)c(=O)n2C1c1cccc(OC)c1 (centres undefined)	Anthrax LT inh inconclusive, AmpC nodet inh 7.9µM
Cn1c(C(=O)N2CCN(c3ccccc3F)CC2)cc2c(=O)n(C)c3ccccc3c21	AmpC nodet inh 4µM[single pt active]
